Assay outcomes (PubChem BioAssay)
Only some compounds are listed: those with a hit (about 2.2% of all), similar ones and a draw of the others.
APP transl inh – inhibitors of APP translation via 5'UTR reporter, primary screen, APP 5'UTR luciferase, SH-SY5Y cells; inhibition, % at 2 µM; 190,000 tested, 0.82% active; SH-SY5Y APP 5'UTR-luciferase reporter, luminescence; AID 1285, 2008;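 active means inhibition above a set limit, derived from the sample mean plus 3 SD, cut at about 45% in these data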
aSyn UTR inh – MLPCN primary screen, SNCA 5' untranslated region. alpha-synuclein 5'UTR reporter, inhibitor activity. inhibition, % (tested at 7.5 µM). 300,000 tested, 0.82% active; in the data active means inhibition above about 60%;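 further: H4 neuroglioblastoma cells stably carrying SNCA 5'UTR luciferase fusion; 0% = DMSO wells and 100% = positive control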
BaF3 tox – parental Ba/F3 cell viability inhibition, counter-screen for JAK2V617F inhibitor project, murine pro-B, CellTiter-Glo luminescence | inhibition, % at 5.6 µM | CellTiter-Glo ATP luminescence | 220,000 tested, 1.1% active;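 active means inhibition above a per-campaign cutoff, the mean inhibition of all tested compounds plus 3 SD, cut at about 27% in these data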;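 further: 0% = DMSO wells and 100% = JAK Inhibitor I control wells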
Ba/F3 V617F tox – reduced viability of JAK2V617F-dependent Ba/F3 cells, primary screen, JAK2V617F inhibitor project, cell-based, Ba/F3 EpoR-JAK2V617F, luminescence; 220,000 tested, 1.1% active; ATP luminescence; AID 1446, 2008; inhibition, % at 5.6 µM;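 active means inhibition above the campaign mean plus 3 SD over all tested compounds, cut at about 24% in these data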;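 further: cytokine-independent growth of Ba/F3 cells driven by EpoR plus mutant JAK2; 0% = DMSO-treated cells and 100% = JAK inhibitor I control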
KLF5 inh – KLF5 expression inhibitors, primary screen, DLD-1 cells, luminescence; inhibition, % at 5 µM; DLD-1 KLF5 promoter-luciferase reporter; 290,000 tested, 0.23% active;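 active means inhibition above a per-plate limit of that plate's mean compound inhibition plus 3 SD, cut at about 60% in these data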;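 further: 0% = DMSO wells and 100% = LY294002 at 200 µM; higher means less KLF5 promoter-driven luciferase light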
IEC-6 cytotox – cytotoxicity in IEC-6 intestinal epithelial cells, primary screen, cytotoxicity control for KLF5 inhibitor project, cell-based, luminescence; IEC-6 cytotoxicity, luminescence viability; inhibition, % at 5 µM; 290,000 tested, 0.78% active; in the data active means inhibition above about 22%;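 further: 0% = plate median of test compound wells and 100% = cytotoxic reference compound wells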
Numbers without * were called inactive; x = no result shown.

SMILES	APP transl inh	aSyn UTR inh	BaF3 tox	Ba/F3 V617F tox	KLF5 inh	IEC-6 cytotox
O=[N+]([O-])c1ccc(Nc2nc(N/N=C/c3cccc(F)c3)nc(N3CCCC3)n2)cc1	25	-28	8	-3	-3	-5
COc1ccc(NC(=O)CCNS(=O)(=O)c2cccc3nsnc23)cc1OC	4	3	5	-2	10	-3
CCCCCCCCSc1nnc(-c2ccc(OC)cc2)o1	5	111*	1	0	-7	-3
CCOc1ccc(OCc2cccc(C(=O)N/N=C/c3cccnc3)c2)cc1	-20	87*	10	1	52	-1
Cc1ccc(-n2c(C)cc(/C=c3/sc4nc5ccccc5n4c3=O)c2C)cc1	27	67*	4	-2	-16	4
O=C(O)c1cccc(COc2ccccc2Cl)c1	x	103*	x	x	x	x
CCOC(=O)c1ccc(NC(=O)Cn2nnc3ccccc32)cc1	-71	x	59*	-3	-203	-2
COc1ccc(O)c(/C=N/NC(=O)c2ccc(OCc3cccc(Br)c3)cc2)c1	66*	82*	3	-2	-43	-1
CNS(=O)(=O)c1cc2c3c(cccc3c1)C(=O)NC2=O	4	71*	4	-1	11	2
CC1(C)O[C@@H]2[C@@H](CO[C@@]3(COS(N)(=O)=O)OC(C)(C)O[C@@H]23)O1	x	29	-9	-3	-16	-4
Cc1cc(-c2cccs2)c(C#N)c(=S)[nH]1	x	2	63*	20	-1	-3
CC(C)C[C@H](NC(=O)c1nc[nH]c1C(=O)N1CCN(C(=O)OC(C)(C)C)CC1)C(=O)OC(C)(C)C	52*	-9	-3	3	31	-4
COc1ccc(C2NN=C(c3c[nH]c4ccccc34)C2O)cc1 (configuration not stated)	x	-12	x	x	-5	1
O=C(Oc1ccc(Br)cc1C(=S)N1CCOCC1)c1ccc([N+](=O)[O-])cc1[N+](=O)[O-]	x	-45	x	x	-8	1
CC(C)CN(CC(C)C)C(=S)Nc1ccc(Cl)cc1	4	-7	43*	33*	10	-1
O=[N+]([O-])c1ccc(N/N=C/c2cccc(O)c2O)cc1	x	-170	x	x	-4	2
Cc1ccc(C(=O)Nc2ccc3ncccc3c2)cc1	x	84*	x	x	45	1
Cc1cn(-c2cc(C(=O)Nc3ccc(C)c(NC(=O)C(=O)c4c[nH]c5ccccc45)c3)cc(C(F)(F)F)c2)cn1	x	66*	x	x	x	x
CC(C)OC(=O)CSc1nnc(SCc2cccc3ccccc23)s1	-1	9	2	-3	-37	-5
CCOC(=O)c1sc(Nc2nc(C)cc(OC)n2)nc1C	-6	-25	10	5	-20	6
Oc1c(N=NC(=S)Nc2ccccc2F)c2ccccc2n1Cc1ccc(Cl)cc1	23	70*	6	1	-18	-3
COc1ccc(CNc2ncc(-c3ccc(F)cc3)n2C)c2ccccc12	x	65*	x	x	0	5
CC1=C(C#N)C(c2cccnc2)C2=C(N1)c1ccccc1C2=O (configuration not stated)	-4	-9	2	-1	-38	3
Cc1ccc2nc(NC(=O)CSCC(=O)OCC(=O)c3ccccc3)sc2c1	21	62*	1	-3	4	-5
CCOc1ccc(N=Nc2cc(C(C)C)ccc2O)cc1	11	-30	6	4	17	2
SMILES	APP transl inh	aSyn UTR inh	BaF3 tox	Ba/F3 V617F tox	KLF5 inh	IEC-6 cytotox
COc1cc2c(O)c3c(c(-c4ccc5c(c4)OCO5)c2cc1OC)C(=O)OC3	8	108*	22	12	21	11
O=C(CCc1ccccc1)Nc1ccccc1F	x	-135	0	-3	-122	-2
Nc1c(Cl)cnn(-c2ccccc2)c1=O	x	13	x	x	x	x
OC(Cn1ccnc1)c1ccc(Cl)cc1Cl (configuration not stated)	3	19	6	-1	-12	2
CCOc1cc(/C=N/N=C(N)N)ccc1OCc1ccc(Cl)cc1	27	-32	4	3	-5	9
C=CCN1C(=Nc2cccnc2)SCC1(O)c1ccc(C)cc1 (configuration not stated)	4	-48	33*	10	-60	0
Cc1nn(C(C)C(=O)N2CCc3ccccc3C2)c(=O)c2cc3occc3n12 (configuration not stated)	18	-7	3	-1	2	-2
COc1ccc2nc(C)cc(SCC(=O)NNC(=O)COc3ccccc3)c2c1	0	-8	1	-4	-6	0
Clc1ccc(CSc2nncn2-c2ccccn2)cc1	0	2	6	-2	-18	2
COc1cc(/C=C/C(=O)O)cc(S(=O)(=O)NCc2ccco2)c1OC	-14	0	90*	1	-5	0
COc1ccc(N2C(=O)C(C)(C)C2c2c(O)ccc3ccccc23)cc1 (configuration not stated)	x	5	x	x	9	-7
C=CCOc1ccc2oc(=O)cc(C)c2c1	-6	11	3	0	-1	-13
O=C(COC(=O)CN1C(=O)C2CCCCC2C1=O)NC1CCS(=O)(=O)C1 (configuration not stated)	8	15	2	-1	-9	-1
CC(C)(C)c1ccccc1NC(=S)NC1CCCCC1	-23	7	40*	-4	-13	16
CCC(=O)OCCNc1cc(Sc2nccn2C)c2nonc2c1[N+](=O)[O-]	60*	16	1	-2	-20	-5
COc1cc(/C=C(\C#N)c2ccccn2)cc(OC)c1O	x	-49	-1	6	5	0
O=C(NC(=S)Nc1ccccn1)c1cc(-c2ccccc2)nc2ccccc12	-8	7	9	2	-45	-4
COc1ccc2o/c(=N/NC(=O)c3cccs3)c(C(N)=O)cc2c1	-43	-157	2	-3	-50	0
CCN(CC)Cc1ccc(NC(=O)c2sc3cc(Cl)ccc3c2Cl)cc1	x	104*	0	0	-16	0
O=C(/C=C/Nc1ccc(Br)cc1F)c1ccccc1	-140	78*	-1	0	-82	-2
COC(=O)c1[nH]c2cccc(OC)c2c1NC(=O)C(C)N1CCC(C)CC1 (configuration not stated)	66*	13	3	-1	-6	3
CCOc1ccc2c(c1)OC1(CCC(C)C1)CC2=O (configuration not stated)	x	30	x	x	x	x
